The record followed here is PubChem BioAssay (EPA / NIEHS).

Records with an inconclusive call do not appear. The source made the active and inactive calls. The calls were made as follows: active = hit-call score of the fitted dose curve at least 0.9, where 1 is the maximum; inconclusive = response in the unintended direction; inactive = score below 0.9.

Test [1] is described as follows: Tanguay_ZF_120hpf_AXIS_legacy: (Legacy) Oregon State University Tanguay Lab 120 Hour Post-fertilization zebrafish Assay for Body Axis Malformation (AID 2283635).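 As to AC50: potency for an increased fraction of larvae scored with body axis malformation.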 In a few lines:
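Chorion is removed with pronase at 4 hpf, then single 6 hpf embryos are dosed (final DMSO 0.64%) and held statically at 28C in sealed, foil-covered plates. At 120 hpf body axis malformation is recorded as present or absent.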

A short description of test [2]: Tanguay_ZF_120hpf_EYE_legacy: (Legacy) Oregon State University Tanguay Lab 120 Hour Post-fertilization zebrafish Assay for Eye Malformation (AID 2283636). In a few lines:
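Binary brightfield scoring of eye defects at 120 hpf after static exposure from 6 hpf of single pronase-dechorionated wild-type embryos (28C, 0.64% DMSO). Non-mortality endpoints omitted where embryos died; fit vs DMSO.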

Test [3] in a line: Tanguay_ZF_120hpf_SNOU_legacy: (Legacy) Oregon State University Tanguay Lab 120 Hour Post-fertilization zebrafish Assay for Snout Malformation (AID 2283637). In a few lines: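 Binary snout-malformation call at 120 hpf in wild-type 5D embryos, chorion removed by pronase, under static exposure from 6 hpf at 28C (0.64% DMSO). Embryos dying by 24 or 120 hpf excluded.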
A short description of test [4]: Tanguay_ZF_120hpf_JAW_legacy: (Legacy) Oregon State University Tanguay Lab 120 Hour Post-fertilization zebrafish Assay for Jaw Malformation (AID 2283638).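 As to AC50: active means more embryos with jaw malformation than DMSO controls.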 In a few lines: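 Steps: dechorionate 4 hpf embryos (pronase); plate 1/well at 6 hpf; add test chemical, 0.64% DMSO final; seal, cover, hold at 28C statically to 120 hpf; score jaw defect presence/absence microscopically. Dead embryos not scored.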

Test [5] in a line: Tanguay_ZF_120hpf_OTIC_legacy: (Legacy) Oregon State University Tanguay Lab 120 Hour Post-fertilization zebrafish Assay for Otic Vesicle Malformation (AID 2283639). In a few lines:
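Wild-type zebrafish larvae, whole-embryo exposure from early stage to 120 hpf at 28C. Binary brightfield scoring of otic vesicle morphology, fitted in the positive direction against the DMSO baseline.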

Test [6] can be described thus: Tanguay_ZF_120hpf_PE_legacy: (Legacy) Oregon State University Tanguay Lab 120 Hour Post-fertilization zebrafish Assay for Pericardial Edema (AID 2283640).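 As to AC50: potency for increased incidence of pericardial edema versus DMSO baseline.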 In a few lines:
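Embryos from wild-type 5D adults were staged, then dosed in 0.64% DMSO. They were kept sealed in the dark at 28C until 120 hpf. Pericardial edema was then recorded as present or absent.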

Test [7] can be described thus: Tanguay_ZF_120hpf_BRAI_legacy: (Legacy) Oregon State University Tanguay Lab 120 Hour Post-fertilization zebrafish Assay for Brain Malformation (AID 2283641). In a few lines:
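Wild-type 5D larvae, static waterborne exposure to 120 hpf, 28C, 0.64% v/v DMSO. Brightfield scoring of brain defects, binary; dead embryos excluded. Positive ctrl 5uM trimethyltin chloride.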

Test [8] is described as follows: Tanguay_ZF_120hpf_SOMI_legacy: (Legacy) Oregon State University Tanguay Lab 120 Hour Post-fertilization zebrafish Assay for Somite Malformation (AID 2283647). In a few lines: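 Read-out: presence or absence of somite malformation in 120 hpf larvae, gain-of-signal relative to DMSO baseline. Embryos lacked chorion (pronase, 4 hpf) and were exposed statically from 6 hpf at 28C; dead larvae not scored.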

Test [9] can be described thus: Tanguay_ZF_120hpf_PFIN_legacy: (Legacy) Oregon State University Tanguay Lab 120 Hour Post-fertilization zebrafish Assay for Pectoral Fin Malformation (AID 2283648).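 Also: each larva judged yes or no for fin defect by brightfield with dead larvae skipped.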 In a few lines:
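Pectoral fin malformation was recorded as a binary endpoint at 120 hpf in wild-type Tropical 5D larvae, which had been dechorionated and exposed statically from 6 hpf at 28C in 0.64% DMSO. Dead embryos were excluded.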

A short description of test [10]: Tanguay_ZF_120hpf_CFIN_legacy: (Legacy) Oregon State University Tanguay Lab 120 Hour Post-fertilization zebrafish Assay for Caudal Fin Malformation (AID 2283649). In a few lines:
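Binary presence or absence of caudal fin malformation at 120 hpf, read by brightfield microscopy, with DMSO as baseline. Larvae came from 5D wild-type embryos exposed statically from 6 hpf at 28C after pronase dechorionation.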

As a reminder, the AC50 is the midpoint of the concentration-response curve, whichever way the signal moves.

In the case of `CC(=O)OC[C@H]1O[C@@](COC(C)=O)(O[C@H]2O[C@H](COC(C)=O)[C@@H](OC(C)=O)[C@H](OC(C)=O)[C@H]2OC(C)=O)[C@@H](OC(C)=O)[C@@H]1OC(C)=O`, the outcome in test [1], in test [2], in [3], in [4], in test [5] and in test [6] was inactive. The compound was classed as inactive in [7], in [8], in [9] and in test [10].

In the case of `CCN(C(=O)c1cc(C)cc(OC[C@H](C)Nc2ccncc2)c1)C(C)C`, the outcome in test [1], in test [2], in test [3], in test [4], in [5] and in test [6] was inactive. The compound was classed as inactive in [7], in test [8], in test [9] and in test [10].

For the compound `CCCCC(CC)COC(=O)CCCCCCCCC(=O)OCC(CC)CCCC` (stereo not drawn), the compound was classed as inactive in [1], in test [2], in test [3], in test [4], in test [5] and in [6]. The result in test [7], in test [8], in test [9] and in test [10] was inactive.

Turning to `COc1cccc(-c2ccc(/C=C\CN3CCCCCC3)cc2Cl)c1`, the compound was called inactive in test [1], in test [2], in test [3], in [4], in test [5] and in test [6]. Besides, the compound was classed as inactive in [7], in test [8] and in [9].

For the compound `COc1ccc(-n2nc(C(F)F)cc2-c2ccc(S(C)=O)cc2)cc1` (stereo not drawn), the concentration at half-maximal activity (AC50) in test [1] is 47 µM (active); in test [2], 51.6 µM (active); in [3], 40.4 µM (active); in [4] it was 46.7 µM (active); in [6] it was 37.7 µM (active); in test [7] it was 40.4 µM (active). In addition, the AC50 in test [9] is 48.1 µM (active); in [10], 12.8 µM (active). For the same compound, the call in test [5] and in [8] was inactive.

Turning to `CNCc1ccc(NC(=O)c2c[nH]c3c2C(=O)CCC3)cc1`, the result in [1], in test [2], in test [3], in test [4], in test [5] and in test [6] was inactive. Also, the compound was called inactive in [7], in test [8], in test [9] and in test [10].

On to `CC(C)CCCCCCOC(=O)c1ccc(C(=O)OCCCCCCC(C)C)c(C(=O)OCCCCCCC(C)C)c1`, for which the call in test [1], in test [2], in test [3], in test [4], in [5] and in test [6] was inactive. Moreover, the compound was classed as inactive in [7], in [8], in test [9] and in test [10].

Regarding `CC[C@H]1OC(=O)[C@H](C)[C@@H](O[C@H]2C[C@@](C)(OC)[C@@H](O)[C@H](C)O2)[C@H](C)[C@@H](O[C@@H]2O[C@H](C)C[C@H](N(C)C)[C@H]2O)[C@](C)(O)C[C@@H](C)C(=O)[C@H](C)[C@@H](O)[C@]1(C)O`, the compound was classed as inactive in test [1], in test [2], in [3], in [4], in test [5] and in test [6]. In addition, the outcome in [7], in test [8], in test [9] and in [10] was inactive.

As to `CC(C)=CCC/C(C)=C/CO`, the concentration at half-maximal activity (AC50) in test [1] is 23.6 µM (active); in test [10], 31.6 µM (active). In addition, the call in test [2], in test [3], in test [4], in [5], in [6] and in [7] was inactive. The call in test [8] and in test [9] was inactive.

Consider `CC(C)CCCCCCCOC(=O)CCCCC(=O)OCCCCCCCC(C)C`, for which the compound was called inactive in [1], in [2], in [3], in test [4], in [5] and in test [6]. The compound was classed as inactive in [7], in [8], in [9] and in test [10].

Turning to `O=C(CCCCCCCCc1cccnc1)N1CCC(C=C(c2ccccc2)c2ccccc2)CC1`, the outcome in test [1], in test [2], in test [3], in test [4], in test [5] and in test [6] was inactive. The outcome in [7], in test [8], in test [9] and in test [10] was inactive.

Take `COC(=O)c1ccccc1O`: the outcome in test [1], in [2], in [3], in test [4], in test [5] and in test [6] was inactive. The outcome in [7], in test [8], in test [9] and in test [10] was inactive.

With `COC(=O)c1c(Cl)c(Cl)c(C(=O)OC)c(Cl)c1Cl`, the compound was classed as inactive in [1], in test [2], in test [3], in [4], in test [5] and in test [6]. The result in test [7], in [8] and in test [10] was inactive.

On to `CCC(C)(C)C(=O)O[C@H]1C[C@@H](C)C=C2C=C[C@H](C)[C@H](CC[C@@H]3C[C@@H](O)CC(=O)O3)[C@H]21`, for which the AC50 was 0.671 µM (active) in [1]; 0.737 µM (active) in [2]; 0.796 µM (active) in test [3]; 0.766 µM (active) in test [4]; 0.747 µM (active) in test [5]; 0.64 µM (active) in test [6]. For the same compound, the figures for the AC50 in test [7] and in test [9] were 0.645 µM (active) and 0.652 µM (active), respectively. Moreover, the result in test [8] and in test [10] was inactive.

Take `Clc1nc(Cl)c(Cl)c(Cl)c1Cl`: the call in test [1], in test [2], in [3], in test [4], in [5] and in test [7] was inactive. Besides, the outcome in test [8], in [9] and in test [10] was inactive.

Take `Cc1ccc(S(=O)(=O)O)cc1C`: the compound was called inactive in [1], in [2], in [3], in [4], in [5] and in test [7]. Besides, the compound was called inactive in test [8], in test [9] and in test [10].

As to `CCOC(=O)COc1ccc2c(c1)CC(NCC(O)c1cccc(Cl)c1)CC2` (stereo not drawn), the call in [1], in [2], in test [3], in test [4], in test [5] and in [6] was inactive. The result in test [7], in test [8], in [9] and in test [10] was inactive.

For `C1N2CN3CN1CN(C2)C3`, the outcome in test [1], in test [2], in [3], in test [4], in [5] and in [6] was inactive. Besides, the compound was called inactive in [7], in test [8], in test [9] and in test [10].

Turning to `CC(=O)OCCC(C)C`, the compound was classed as inactive in test [1], in test [2], in test [3], in test [4], in [5] and in test [6]. Besides, the call in test [7] and in test [10] was inactive.

Take `CC[C@H](C)C(=O)O[C@H]1C[C@@H](C)C=C2C=C[C@H](C)[C@H](CC[C@@H]3C[C@@H](O)CC(=O)O3)[C@H]21`: the call in test [1], in [2], in [3], in [4], in [5] and in test [6] was inactive. Moreover, the call in test [8], in test [9] and in [10] was inactive.
